Laboratory results published in PubChem BioAssay AID1159580 (chemical genetic matrix, 2015).
About 2,000 (36%) of roughly 5,500 compounds were called active. About 18% were inconclusive and are not listed. No stated cut-off is given here; in the data, active means normalized growth mostly below about 0.91 (no sharp cut-off); inconclusive means no clear call, values can overlap the other calls; inactive means mostly above about 0.92. This is one part of the list.

Assay: chemical genetic growth profiling, strain panel (AID 1159580);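 further: tested at 20 µM; growth read once vehicle control cultures reached saturation at 30 °C; 1 = growth at the plate median or of vehicle wells; lower values mean less growth of the strain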
Conditions: S. cerevisiae deletion strains, growth OD

Measured: normalized growth

NNCc1ccccc1
inactive: locus YAL021C, strain ccr4, hits give low values 0.993 | locus YAL026C, strain drs2, hits give low values 0.986 | locus YAL030W, strain snc1, hits give low values 0.979 | locus YBL061C, strain skt5, hits give low values 0.983 | locus YBR009C, strain hhf1, hits give low values 1 | locus YBR023C, strain chs3, hits give low values 0.982 | locus YBR171W, strain sec66, hits give low values 0.97 | locus YBR231C, strain swc5, hits give low values 1.01 | locus YBR279W, strain paf1, hits give low values 0.982 | locus YCL011C, strain gbp2, hits give low values 0.99 | locus YCL016C, strain dcc1, hits give low values 0.982 | locus YCL069W, strain vba3, hits give low values 0.993 | locus YCR088W, strain abp1, hits give low values 0.974 | locus YDL005C, strain med2, hits give low values 0.992 | locus YDL040C, strain nat1, hits give low values 0.971 | locus YDR001C, strain nth1, hits give low values 0.989 | locus YDR069C, strain doa4, hits give low values 0.976 | locus YDR137W, strain rgp1, hits give low values 0.96 | locus YDR159W, strain sac3, hits give low values 0.983 | locus YDR195W, strain ref2 1.02 | locus YDR297W, strain sur2, hits give low values 0.989 | locus YDR334W, strain swr1, hits give low values 0.99 | locus YDR335W, strain msn5, hits give low values 1 | locus YDR392W, strain spt3, hits give low values 1 | locus YEL003W, strain gim4, hits give low values 0.996 | locus YEL037C, strain rad23, hits give low values 0.991 | locus YEL061C, strain CIN8 (second series), hits give low values 0.978 | locus YER015W, strain faa2, hits give low values 0.999 | locus YER016W, strain bim1, hits give low values 0.998 | locus YER111C, strain swi4, hits give low values 0.988 | locus YER155C, strain BEM2 (second series), hits give low values 0.989 | locus YFR010W, strain ubp6, hits give low values 0.989 | locus YGL167C, strain pmr1, hits give low values 0.989 | locus YGL173C, strain kem1, hits give low values 0.961 | locus YGL227W, strain vid30, hits give low values 0.994 | locus YGL240W, strain doc1, hits give low values 0.98 | locus YGL253W, strain hxk2, hits give low values 0.993 | locus YHR013C, strain ard1, hits give low values 1.03 | locus YHR027C, strain rpn1, hits give low values 0.997 | locus YHR142W, strain chs7, hits give low values 0.985 | locus YJL092W, strain hpr5, hits give low values 0.993 | locus YJL095W, strain BCK1 (second series), hits give low values 0.986 | locus YJL115W, strain asf1, hits give low values 0.987 | locus YJL129C, strain trk1, hits give low values 0.978 | locus YJL154C, strain vps35, hits give low values 0.986 | locus YJL164C, strain tpk1, hits give low values 0.98 | locus YJL166W, strain qcr8, hits give low values 0.997 | locus YJL187C, strain SWE1, hits give low values 0.987 | locus YKL160W, strain elf1, hits give low values 0.988 | locus YKR026C, strain gcn3, hits give low values 0.974 | locus YKR091W, strain srl3, hits give low values 0.985 | locus YLL001W, strain dnm1, hits give low values 0.983 | locus YLL026W, hits give low values 1 | locus YLL041C, strain sdh2, hits give low values 0.992 | locus YLR027C, strain aat2, hits give low values 0.991 | locus YLR221C, strain rsa3, hits give low values 0.978 | locus YLR258W, strain gsy2, hits give low values 0.987 | locus YLR262C, strain YPT6 (second series), hits give low values 0.906 | locus YLR320W, strain mms22, hits give low values 0.993 | locus YLR342W, strain FKS1, hits give low values 0.981 | locus YLR357W, strain rsc2, hits give low values 0.967 | locus YLR370C, strain arc18, hits give low values 0.983 | locus YLR384C, strain iki3, hits give low values 0.992 | locus YML120C, strain ndi1, hits give low values 0.979 | locus YMR058W, strain fet3, hits give low values 0.996 | locus YMR125W, strain sto1, hits give low values 0.986 | locus YMR129W, hits give low values 0.99 | locus YMR205C, strain PFK2, hits give low values 0.976 | locus YMR231W, strain pep5, hits give low values 0.994 | locus YNL071W, strain lat1, hits give low values 1.01 | locus YNL209W, strain ssb2, hits give low values 0.989 | locus YNL248C, strain rpa49, hits give low values 0.993 | locus YNL322C, strain KRE1 (second series), hits give low values 0.992 | locus YNR049C, strain mso1, hits give low values 0.99 | locus YOR001W, strain rrp6, hits give low values 0.994 | locus YOR070C, strain gyp1, hits give low values 0.989 | locus YOR080W, strain dia2, hits give low values 0.983 | locus YOR083W, strain WHI5, hits give low values 0.987 | locus YOR106W, strain vam3, hits give low values 0.963 | locus YOR265W, strain rbl2, hits give low values 1 | locus YOR270C, strain vph1, hits give low values 0.979 | locus YOR290C, strain snf2, hits give low values 0.987 | locus YPL051W, strain arl3, hits give low values 0.969 | locus YPL078C, strain atp4, hits give low values 0.997 | locus YPL106C, strain sse1, hits give low values 0.963 | locus YPL240C, strain hsp82, hits give low values 1
